# Hits are enriched below; roughly 19% of the tested compounds scored in any of these assays.
# HT1080NT lethal: kills 2HG-producing HT-1080-NT fibrosarcoma cells; Potency, µM (titrated, usually from 46.1 µM), for inactives: at the top dose activity, negative = less viability, usual class: cytotoxic; 1.6% of 360,000 active; HT-1080-NT fibrosarcoma viability, CellTiter-Glo ATP luminescence, 48 h;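 further: NT is the 2HG producing partner of a matched IDH1 knockdown line; potency means the concentration at half of the fitted maximal effect; 0% = DMSO-treated cells and -100% = media-only wells without cells; nearly all actives have a fitted effect of over 55% in size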
#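 Toxicity toward the 2HG-producing NT line was scored as %Activity, normalised to DMSO and no-cell wells, from CellTiter-Glo luminescence after 48 hours' treatment.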
# TDP1 cell CPT: growth inhibition of DT40 Tdp1-/-;hTDP1 cells with camptothecin (screen for TDP1 inhibitors) | chicken DT40 Tdp1-/-;hTDP1 cells + 20 nM CPT, ATP luminescence, 48 h | Potency, µM (series often up to 46.2 µM), for inactives: at the top dose activity change, negative = growth inhibition, hits mostly inhibitors | 12% of 420,000 active; further: potency means the concentration at half of the fitted maximal effect; nearly all actives have a fitted effect of over 55% in size
#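 Chicken DT40 Tdp1-/- cells stably complemented with human TDP1 were seeded at 400 cells/well in medium containing 20 nM camptothecin, exposed to pin-transferred compounds, and grown at 37 °C for at least 48 hr. Viability was read as ATP luminescence.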
# uPA surface inh: cell surface uPA generation inhibition. Potency, µM (doses to about 38.3 µM), inactives show at the highest dose activity change, negative = inhibition, usual class: inhibitors. 0.31% of 330,000 active. cell surface uPA generation assay, qHTS; active means well fitted inhibition curve with a large enough effect; inconclusive means small, poorly fitted or top-dose-only effect; inactive means no such curve, though single readings can be large or run the other way; tested in mouse RAW 264.7 cells; further: potency means the concentration at half of the fitted maximal effect; nearly all actives have a fitted effect of over 55% in size
# IL-1B inflam inh: blocks inflammasome-driven IL-1 beta release | THP-1 LPS/ATP IL-1B secretion, AlphaLISA, 16 h; stronger effect = lower value | activity change, % at 57.5 µM | 4.7% of 360,000 active; in the data active means activity change below about -50%; inconclusive means mostly about -30% to -49%
#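 Secreted IL-1B measured by AlphaLISA bead assay after 16 h compound exposure of THP-1 cells; compounds (final up to 57.5 uM) added 1 h before LPS (250 ng/mL) and ATP (1.25 mM) stimulation; lower signal means less secretion.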
# HT1080 IDH1KD tx: toxicity to HT-1080 IDH1 knockdown cells (counter line); AID 686971; 2% of 360,000 active; Potency, µM (top dose mostly 46.1 µM), for inactives: at the top dose activity, negative = toxicity, usual class: cytotoxic; HT-1080 IDH1 knockdown viability, ATP luminescence, 48 h;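 further: potency means the concentration at half of the fitted maximal effect; 0% = DMSO wells and -100% = cell-free medium wells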
#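 Using the IDH1-knockdown HT-1080 line run in the same batch and compound series as the NT line, viability after 48 h at 37 °C was determined by CellTiter-Glo luminescence and expressed as % activity.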
# DT40 TDP1 no CPT: qHTS for Inhibitors of human tyrosyl-DNA phosphodiesterase 1 (TDP1): qHTS in cells in absence of CPT; DT40 Tdp1-/- hTDP1 cells, no CPT, ATP luminescence, 48 h; AID 686978, 2013; 15% of 420,000 active; Potency, µM (top dose mostly 46.2 µM), inactives show at the top dose activity change, negative = growth inhibition, most hits filed as inhibitors; further: potency means the concentration at half of the fitted maximal effect; nearly all actives have a fitted effect of over 55% in size
#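 Growth kinetics read by CellTiter-Glo luminescence after ≥48 hr at 37 °C. Cells: DT40 Tdp1-/- stably carrying human TDP1, 400 per well, compound exposure in the absence of CPT (DMSO vehicle).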
# * = called active by the depositor; ? = inconclusive; . = no result given; [ ] = another dose, or the depositor's remark. Unless noted, the call rests on the fitted dose curve; in most records, active means well fitted curve in the direction sought with a large enough effect; inconclusive means small, poorly fitted or top-dose-only effect, or another doubt; inactive means no such curve, though single readings can be large; an effect the other way counts as inactive or inconclusive. Unless noted, on the % scale 0 is the no-effect control and ±100 the full control effect.
SMILES,HT1080NT lethal,TDP1 cell CPT,uPA surface inh,IL-1B inflam inh,HT1080 IDH1KD tx,DT40 TDP1 no CPT
COc1ccc(CNC(=O)/C=C/c2ccc(S(=O)(=O)N3CCOCC3)cc2)cc1,2%,-16%,-1%,0,2%,?
COc1ccc(OC)c(-n2c(C)ccc2-c2ccc(S(C)(=O)=O)cc2)c1,-1%,18µM*,-2%,-20,-1%,?
CN(C)c1ccc(-c2csc(C(C)(O)c3ccc(F)c(F)c3)n2)cc1 (configuration not stated),?,?,.,-13,?,?
O=C(NC1CCCC1)c1cccc(S(=O)(=O)N2CCCCC2)c1,-4%,-8%,-12%,-13,-4%[9.24 µM],-24%
COc1cccc(C(=O)N2CCc3cc(OC)c(OC)cc3C2COc2ccc3c(C)cc(=O)oc3c2)c1 (configuration not stated),.,?,.,.,.,10µM*
CC1(C)C(C=C(Cl)Cl)C1C(=O)N/N=C/c1ccccc1F (configuration not stated),-21%,?,5%,-11,-2%,29µM*
Oc1[nH]c2ccccc2c1C=Nc1ccc2c(c1)OCCO2,-1%,?,2%,-90*,5%,?
COc1ccc(-c2noc(CSc3nc(-c4ccccc4)cc(=O)[nH]3)n2)cc1OC,-21%,-4%,2%,25,-20%,-15%
CN(CC(=O)NCCc1ccc(Cl)cc1)S(=O)(=O)c1ccc2c(c1)c(=O)n(C)c(=O)n2C,7%,?,-11%,-7,-4%,?
Cc1cccc(C)c1NC(=O)C1(C)CSCC(=O)N1CCc1ccccc1F (configuration not stated),-14%,-19%,.,-23,-8%,?
Cc1c(C(=O)NC2CCCC2)sc2ncnc(NCCN(C)C)c12,.,-5%[9.04 µM],.,.,.,7%
CCOc1ncccc1C(=O)N1CCN(C(c2ccccc2)c2ccccc2)CC1,-27%,13µM*,2%,-90*,-28%,13µM*
COc1ccc(/C=C/C(=O)Nc2cccnc2Cl)cc1,-8%,-12%,?,0,-8%,-7%
CC1(C(=O)NS(=O)(=O)C2CC2)CCCN(C(=O)c2cccnc2Oc2ccccc2)C1 (configuration not stated),?,?,.,-7,11%,1µM*
CC(C)(C)OC(=O)NCCCCCNC(=O)c1[nH]cnc1C(=O)Nc1ccccc1,-11%,?,-3%,-14,-11%,15µM*
Cn1nc(C(C)(C)C)cc1C(=O)N1CCCC(c2cc(C(=O)NCc3ccccc3)no2)C1 (configuration not stated),12%,21µM*,.,-8,4%,15µM*
Cc1cc(C)c2cc(CN(Cc3cccnc3)C(=O)c3ccc(F)cc3)c(Cl)nc2c1,?,18µM*,-8%,?,?,15µM*
Cc1ccc2nc(NC(=O)C3CCN(S(=O)(=O)c4cccs4)CC3)sc2c1,?,23µM*,.,-76*,?,16µM*
CS(=O)(=O)N(CC(=O)Nc1ccccc1C(=O)NCc1ccco1)c1ccc2c(c1)OCCO2,9%[9.24 µM],18µM*,.,0,?,?
COc1cccc2oc(-c3ccc(O)cc3)cc(=O)c12,.,2%,.,.,.,-23%
CC(CC(=O)O)Nc1ccccc1O (configuration not stated),4%,21µM*,2%,-18,11%,?
COc1ccc(NC(=O)/C(C#N)=C/c2c(C)nn(-c3ccc(F)cc3)c2Cl)cc1Cl,-1%,?,3%,-55*,1%,?
O=[N+]([O-])c1ccc(N2CCN(c3ccccc3O)CC2)cc1,6%,5%,-1%,-76*,11%,-13%
COc1cccc(NC(=O)c2cc(-c3ccc(OC)cc3OC)nc3ccccc23)c1,0%,?,6%,20,-14%,?
